CRFBP-R2 agonist = agonists of CRF-BP/CRF-R2 complex, primary screen, cell-based, HEK293, calcium dye fluorescence, uHTS | calcium dye fluorescence (FLIPR); percent of saturating CRF peptide response | 350,000 compounds, 0.46% hits | AID 588473, 2011 | activation, % at 13.2 µM | CRF-binding protein / CRF receptor 2 complex (human);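 active = activation of at least 50%, plus an integration ratio under a set limit after plate pattern correction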
CRFBP-R2 block = antagonists of CRF-BP/CRF-R2 complex, primary screen, cell-based, HEK293, calcium dye fluorescence, uHTS; CRF-induced calcium fluorescence; inhibition, % at 11.8 µM; 350,000 compounds, 0.59% hits; AID 588475, 2011;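 active = inhibition of the ligand-induced calcium signal above about 50% at the single tested concentration, limit read from the data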
NR3A LBD binder = binders of NR3A ligand-binding domain, primary screen, biophysical, differential scanning fluorimetry, uHTS; Glutamate receptor ionotropic, NMDA 3A (GRIN3A) ligand-binding domain; NR3A LBD differential scanning fluorimetry, Tm shift; 0% = protein alone, 100% = glycine-bound protein; Tm shift relative to glycine control, % at 25 µM; 340,000 compounds, 2.5% hits;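 active = melting temperature shift of at least 10% of the positive control shift, at one fixed dose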
TMEM16A act = TMEM16A chloride channel activators or potentiators, primary screen, cell-based, HTS | Anoctamin-1 (Mus musculus), Q8BHY3 | 340,000 compounds, 0.3% hits | AID 623877, 2012 | HEK293 TMEM16A/YFP-H148Q/I152L, iodide quench fluorescence; active compounds read low | B-score at 10 µM;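 active = fluorescence-ratio B-score plate-corrected deviation score at least 3 library SD below zero, with starting fluorescence score within 5 deviations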;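 also: channel opened by trigger with iodide after compound preincubation; score built on the fluorescence ratio of max minus min over baseline; more negative score means more quench and so TMEM16A activation or potentiation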
Target sequence (Q8BHY3 whole entry, looked up): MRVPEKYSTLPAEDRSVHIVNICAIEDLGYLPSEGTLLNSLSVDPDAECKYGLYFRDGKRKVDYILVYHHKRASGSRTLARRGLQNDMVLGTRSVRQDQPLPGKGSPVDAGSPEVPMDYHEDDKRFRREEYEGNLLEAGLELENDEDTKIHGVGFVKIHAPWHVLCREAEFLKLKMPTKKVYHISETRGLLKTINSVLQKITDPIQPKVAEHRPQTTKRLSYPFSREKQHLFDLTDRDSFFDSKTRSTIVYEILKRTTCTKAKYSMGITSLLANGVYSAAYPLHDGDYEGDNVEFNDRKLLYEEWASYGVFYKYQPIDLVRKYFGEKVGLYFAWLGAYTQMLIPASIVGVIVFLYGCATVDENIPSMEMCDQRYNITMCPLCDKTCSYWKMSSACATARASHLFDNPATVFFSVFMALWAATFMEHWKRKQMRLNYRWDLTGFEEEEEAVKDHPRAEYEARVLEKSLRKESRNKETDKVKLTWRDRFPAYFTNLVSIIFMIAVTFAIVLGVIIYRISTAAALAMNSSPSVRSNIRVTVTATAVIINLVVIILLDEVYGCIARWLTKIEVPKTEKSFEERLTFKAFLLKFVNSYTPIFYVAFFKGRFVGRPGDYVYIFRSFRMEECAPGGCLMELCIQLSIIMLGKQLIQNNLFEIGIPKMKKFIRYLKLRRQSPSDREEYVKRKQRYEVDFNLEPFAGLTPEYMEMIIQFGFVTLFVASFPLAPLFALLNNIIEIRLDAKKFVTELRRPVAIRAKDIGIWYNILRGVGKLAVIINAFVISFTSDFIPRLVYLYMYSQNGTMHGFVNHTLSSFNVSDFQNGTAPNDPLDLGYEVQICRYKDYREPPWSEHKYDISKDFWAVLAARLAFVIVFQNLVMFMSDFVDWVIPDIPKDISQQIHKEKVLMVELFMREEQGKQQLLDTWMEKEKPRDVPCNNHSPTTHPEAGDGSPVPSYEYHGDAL
ANO1 block = TMEM16A chloride channel inhibitors, primary screen, cell-based, HTS; Anoctamin-1 (Mus musculus), Q8BHY3; HEK293 TMEM16A/YFP iodide influx fluorescence, ionomycin; normalized B-score (activity score, 25-100; higher = stronger inhibition) at 10 µM; 310,000 compounds, 1.2% hits; AID 588511, 2011;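 active = ratio plate-corrected score three or more library SD toward inhibition, starting fluorescence score within five deviations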;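 also: score derived from kinetic fluorescence span divided by baseline fluorescence per well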
MPTP inh = mitochondrial permeability transition pore inhibitors, primary screen, biochemical, isolated mouse mitochondria, absorbance | inhibition, % at 10 µM | Ca2+ swelling absorbance, 30 min | 360,000 compounds, 1.4% hits;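 active = inhibition of 50% or more, scaled per plate between neutral and stimulator controls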
Each line names hits and unclear results; the compound was inactive in the other large screens. Rows were chosen to be rich in hits. Some 5.1% of all compounds tested hit in one or more screens of this group.

CC(=O)N1CCN(C(=O)c2cc(S(=O)(=O)N3CCCCC3)ccc2Cl)CC1	none
Cc1ccc(Nc2nc3ccc(Cl)cc3n3cnnc23)cc1F	none
Cc1nnc2nc(-c3ccccc3)nc(-c3ccccc3)n12	NR3A LBD binder 12
CCC1CCCCN1CC(=O)c1c(C)[nH]c2ccccc12 (stereo not drawn)	CRFBP-R2 agonist 107
O=C(CCSc1nc(-c2ccco2)cc(C(F)(F)F)n1)NCc1cccs1	none
O=C(COC(=O)c1cccc(S(=O)(=O)N2CCCCC2)c1)NCc1cccc(Cl)c1	none (no result: NR3A LBD binder, TMEM16A act, ANO1 block)
Cc1ccc(SCc2c(C(=O)N/N=C/c3ccoc3)nnn2-c2nonc2N)cc1	NR3A LBD binder 12
Cc1ccc(C)c(S(=O)(=O)N2CCN(C(=O)CCNS(=O)(=O)c3ccccc3)CC2)c1	none
CCCCOC(=O)c1ccc(NC(=O)c2c(OC)cccc2OC)cc1	none
CC(OC(=O)c1c[nH]c2ccccc12)C(=O)N1CCCC1 (stereo not drawn)	none (no result: TMEM16A act, ANO1 block)
Nc1nonc1-n1nnc(C(=O)N/N=C/c2cc(Br)ccc2O)c1CNc1ccccc1	NR3A LBD binder 23
COc1ccc(C(=O)Nc2ccc(-c3ccc(NC(=O)c4ccc(OC)cc4)c(OC)c3)cc2OC)cc1	NR3A LBD binder 28
Nc1ccc(-c2cc(-c3ccc(N)cc3)nc(-c3ccccc3)n2)cc1	NR3A LBD binder 25
COc1ccc(S(=O)(=O)Nc2ccc(S(=O)(=O)Nc3ccc(F)cc3)cc2)cc1C	NR3A LBD binder 16.4 (no result: TMEM16A act)
COc1cc(-c2ccc(Nc3ccccc3C(=O)O)c(OC)c2)ccc1Nc1ccccc1C(=O)O	NR3A LBD binder 38.5 (no result: ANO1 block)
CCOc1cc(N2CCOCC2)c(OCC)cc1NC(=O)COC(=O)C1CCCN1S(=O)(=O)c1ccccc1F (stereo not drawn)	NR3A LBD binder 26 (no result: ANO1 block)
COc1cc([N+](=O)[O-])c(OC)cc1SCc1n[nH]c(=S)n1-c1ccc(C)cc1	NR3A LBD binder 11.9
O=C(CSCc1nc2ccccc2[nH]1)N1CCN(c2cccc(Cl)c2)CC1	none
O=C(CCCn1c(=S)[nH]c2ccsc2c1=O)NC1CCCCC1	none
C/C(=N\O)C(=O)Nc1ccccc1	none
O=C(NCCc1ccc(Cl)cc1)c1ccc(CNc2c(N3CCOCC3)c(=O)c2=O)cc1	TMEM16A act -6.64
CCN(CC(=O)Nc1ccc(NC(C)=O)cc1)C(=O)c1ccc(=O)n(C)n1	CRFBP-R2 block 98.4 (no result: ANO1 block)
Fc1ccc(Nc2nnc(-c3ccncc3)s2)cc1Cl	none (no result: CRFBP-R2 agonist, CRFBP-R2 block, NR3A LBD binder, TMEM16A act, ANO1 block)
Nc1cc(OC(=O)c2ccco2)nn1S(=O)(=O)c1ccc(F)cc1	CRFBP-R2 block 57.9
Cc1ccc(NC(=O)CCc2nnc3ccc(N4CCC5(CC4)OCCO5)nn23)nc1	none
COc1cc(/C=C/CNC[C@H]2O[C@@H](n3cnc4c(=O)[nH]c(N)nc43)[C@H](O)[C@@H]2O)ccc1O	none (no result: CRFBP-R2 agonist, CRFBP-R2 block, NR3A LBD binder, TMEM16A act, ANO1 block)
CCN(CC)C(=O)c1ccc(/C=C/c2c[nH]c3ccccc23)[n+](C)c1	CRFBP-R2 agonist 54
COc1ccc(/C=C/c2nc(N)nc(-c3ccccc3O)n2)cc1	NR3A LBD binder 72.3
COc1ccc(C(=O)Nc2cc(-c3ccc(C)cc3)no2)cc1	NR3A LBD binder 11
O=C(NC(=S)Nc1nc(-c2ccc(Br)cc2)cs1)c1ccco1	NR3A LBD binder 30.4
CCOC(=O)C1=NN(C(C)=O)C2(CC(=O)N(c3ccc(C)c(C)c3)C2=O)C1 (stereo not drawn)	none
OCc1cccc(-c2csc(C(O)c3ccccc3)n2)c1 (stereo not drawn)	none (no result: CRFBP-R2 agonist, CRFBP-R2 block, NR3A LBD binder, TMEM16A act, ANO1 block)
CC1C(=O)N2CCCc3cc(NC(=O)COc4ccccc4)cc1c32 (stereo not drawn)	none
CC(CNC(=O)CN(C)CC(=O)Nc1ccccc1Br)c1ccccc1 (stereo not drawn)	none (no result: ANO1 block)
CSc1nnc(N2C(=O)C(O)=C(C(=O)c3ccco3)C2c2ccccc2)s1 (stereo not drawn)	TMEM16A act -6.6
Cn1cccc1C(=O)NCCc1ccccc1	none
CN(C)C1=NC[C@H](Cc2ccccc2)N1CC1CCC(C(C)(C)C)CC1 (stereo partly drawn)	none
CCOC(=O)C1CCCN(C(=O)c2ccc3ccccc3c2)CC1 (stereo not drawn)	none (no result: CRFBP-R2 agonist, CRFBP-R2 block, NR3A LBD binder, TMEM16A act, ANO1 block)
CC1=C(C(=O)N(C)C)CC(CC(=O)NC2CCCC2)C(=O)N1CCC1=CCCCC1 (stereo not drawn)	none (no result: NR3A LBD binder, TMEM16A act, ANO1 block)
CC(C)(C)OC(=O)NCCCCCc1nnc(SCc2cccc(F)c2)o1	ANO1 block 25
C=CCN1C(=O)/C(=C\c2ccc(Cl)cc2)N=C1SCC(=O)NCCC	TMEM16A act -27
COc1cc(CC(=O)Nc2cc(S(=O)(=O)N3CCOCC3)ccc2N2CCCC2)cc(OC)c1OC	none (no result: ANO1 block)
Cc1cc(C)cc(C(=O)N2CCC(CCC(=O)NC3CC3)CC2)c1	none
Cc1ccc(NC(=O)C(=O)Nc2ccc(C)cn2)nc1	none
COc1ccccc1N(CC(=O)NC1CCCC1)S(=O)(=O)c1cccc(C(F)(F)F)c1	none (no result: ANO1 block)
CCOc1ccc(/C=N/NC(=O)Cc2csc(Nc3cccc(C(F)(F)F)c3)n2)c(OCC)c1	NR3A LBD binder 10.0
O=C(NC(Cc1c[nH]c2ccccc12)C(=O)N/N=C/c1ccc(Cl)cc1)c1cccs1 (stereo not drawn)	NR3A LBD binder 19.5
CC1CCCCC1NC(=O)CCCCCn1c(=S)[nH]c2ccsc2c1=O (stereo not drawn)	CRFBP-R2 block 93
CN(C(=O)c1cccc(NC(=O)Cc2ccc(NC(=O)C3CCCN(S(=O)(=O)c4cccc([N+](=O)[O-])c4)C3)cc2)c1)C1CCCC1 (stereo not drawn)	NR3A LBD binder 10 (no result: TMEM16A act, ANO1 block)
O=C(COC(=O)c1ccc(Cl)nc1)Nc1cc(S(=O)(=O)N2CCOCC2)ccc1Cl	none (no result: ANO1 block)
CCOC(=O)c1c(C)[nH]c(C(=O)N(C)CC(=O)Nc2ccc(OC)cc2)c1C	none (no result: ANO1 block)
O=C(COc1cccnc1[N+](=O)[O-])NCc1ccc(F)cc1	none
COc1cc(NS(=O)(=O)c2ccc(NC(=O)c3ccc(F)cc3)cc2)ncn1	NR3A LBD binder 12.6
COc1ccc2[nH]cc(CCNC(=S)NC3CCCC3)c2c1	CRFBP-R2 block 51.0
O=C(Nc1ccc2oc(=O)ccc2c1)c1ccc(-c2ccc(Cl)cc2)o1	NR3A LBD binder 27
Cc1ccc(C(=O)NCC(c2ccco2)N2CCc3ccccc32)cc1 (stereo not drawn)	none
COC[C@@H]1CCCN1c1ccc2c(c1)O[C@H](COCc1ccccc1)CN([C@@H](C)c1ccccc1)S2(=O)=O	none (no result: CRFBP-R2 agonist, CRFBP-R2 block, NR3A LBD binder, TMEM16A act, ANO1 block)
